PubChem BioAssay (NCATS)
Results filed as inconclusive are left out. Activity calls are given as the source filed them. Calls come from the whole dose curve; as a rule, active = well fitted inhibition curve with a large enough effect; inconclusive = small, poorly fitted or top-dose-only effect; inactive = no such curve, though single readings can be large or run the other way.

Target: Retinaldehyde dehydrogenase 3 (Homo sapiens) (UniProt P47895)
Assay: qHTS for Inhibitors of the Aldehyde Dehydrogenase Family (ALDH1A3) Primary screen (AID 2061315);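 note: plate controls were DMSO vehicle for no effect and reference inhibitor for full effect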
Settings: ALDH inhibition qHTS; series mostly up to 56 µM; activity change, negative = inhibition: at the top concentration

SMILES | activity change, negative = inhibition
Brc1ccc([C@H]2CN3CCSC3=N2)cc1 | -20.5% (inactive)
Cc1cc(N)c2ccccc2[n+]1CCCCCCCCCC[n+]1c(C)cc(N)c2ccccc21 | -15% (inactive)
CN(CCCOc1ccc(Cc2ccccc2)cc1)CCC(=O)O | -28.5% (inactive)

Target: Aldehyde dehydrogenase 1A1 (Homo sapiens) (UniProt P00352)
Assay: qHTS for Inhibitors of the Aldehyde Dehydrogenase Family (ALDH1A1) Confirmatory screens (AID 2061316); note: nearly all actives have a fitted effect of over 65% in size; for activity change, negative = inhibition: % is set by controls: 0 for no effect and ±100 for the full control effect
Settings: ALDH inhibition qHTS; series mostly up to 47.3 µM; activity change, negative = inhibition: at the top concentration

SMILES | activity change, negative = inhibition | outcome
CC1CN(S(=O)(=O)c2cccc3cnccc23)CCN1 (stereo not given) | -9.9% (inactive) | 
Brc1ccc([C@H]2CN3CCSC3=N2)cc1 | 4.63% (inactive) | 
CCCCCCN(CCCCCC)C(=O)Cc1c(-c2ccc(F)cc2)[nH]c2ccccc12 |  | inactive
Cc1cc(N)c2ccccc2[n+]1CCCCCCCCCC[n+]1c(C)cc(N)c2ccccc21 |  | inactive
CCCn1cnc2c1c(=O)n(CCCCC(C)=O)c(=O)n2C | -20% (inactive) | 
c1ccc(C(NCCNC(c2ccccc2)c2ccccc2)c2ccccc2)cc1 |  | inactive
CN1CCN(CC(=O)N2c3ccccc3C(=O)Nc3cccnc32)CC1 | -0.161% (inactive) | 
